Source: PubChem BioAssay (NCI)
The panel holds about 83,000 compounds, 20% with a hit somewhere; the sample as a whole holds those more often.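 Method: cells in 96-well plates; compound added at one concentration; 48 h incubation; percent growth measured; values under 10 scored active.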 Values without a mark were called inactive. Active and inactive are the calls of the source.

Tests used:
Test in all cases: NCI-60 one-dose screen, 48 h (100 = growth as untreated, 0 = no growth, -100 = all killed)
Conditions in all cases: 10 µM unless noted
T-47D breast = system: T-47D breast
BT-549 breast = system: BT-549 breast
MDA-MB-435 melanoma = system: MDA-MB-435 melanoma
SW-620 colon = system: SW-620 colon
MCF7 breast = system: MCF7 breast
HCT-116 colon = system: HCT-116 colon
HCC-2998 colon = system: HCC-2998 colon
KM12 colon = system: KM12 colon

SMILES	growth (T-47D breast)	growth (BT-549 breast)	growth (MDA-MB-435 melanoma)	growth (SW-620 colon)	growth (MCF7 breast)	growth (HCT-116 colon)	growth (HCC-2998 colon)	growth (KM12 colon)
CCNC(=O)Oc1ccc(/C(=C(\C)c2ccc(Cl)cc2)c2ccc(OCCN3CCCCC3)cc2)cc1	27.8%	72.8%	43.4%	9.64% (active)	21.7%	37.4%	75.1%	37.3%
Nc1ccc(S(=O)(=O)O)c2ccc(N=Nc3ccc(N=Nc4ccc(S(=O)(=O)O)cc4)c4ccccc34)c(O)c12	124%	107%	122%	93.5%	101%	99.4%	105%	99%
COc1ccc(/C=C2\Oc3cc(OCCCCN4CCCC4)ccc3C2=O)cc1	87.8%	82.3%	96.5%	13.4%	39.6%	5.32% (active)	91%	70.5%
CCCCCC(=O)Oc1ccc(/C(=C(\C)c2ccc(OC)cc2)c2ccc(OCCN3CCCCC3)cc2)cc1	34.8%	72.6%	62.6%	65.1%	24.8%	53.2%	66.7%	52.8%
CCCCC/C(C=C(C#N)C#N)=C/c1ccccc1	76.1%	69.3%	27%	59.2%	38.5%	27.7%	88.3%	72.6%
COc1ccc(-n2nc(C)c3c(Oc4ccc(NC(=O)Nc5c(Cl)cccc5Cl)cc4)ncnc32)cc1	87.4%	117%	100%	95.7%	96.4%	109%	100%	100%
CCCCn1c(-c2ccc(C(=O)O/N=C(\N)c3ccc4ccccc4c3)cc2)nc(-c2ccccc2)c1-c1ccccc1	46.2%	87.9%	85.1%	80.1%	61.2%	60.8%	95.8%	76.7%
C=C(C)[C@@H]1CC[C@]2(C(N)=O)CC[C@]3(C)[C@H](CC[C@@H]4[C@@]5(C)C/C(=C/c6ccco6)C(=O)C(C)(C)[C@@H]5CC[C@]43C)[C@@H]12	80%	108%	98%	105%	79.8%	83.3%	117%	97.6%
O=C(Cc1ccc(/C=C/C(=O)c2ncc[nH]2)cc1)Nc1ccccc1	39.9%	54.2%	57.3%	14.2%	9.95% (active)	44.2%	90.4%	12.8%
COc1cc(-c2nn(C)nc2-c2cc3ccccc3s2)cc(OC)c1OC	56.5%	18.8%	-41% (active)	26.7%	17%	15.9%	49.4%	19.5%
COc1ccc(S(=O)(=O)N2CCN(C)CC2)cc1NC(=O)c1[nH]c(C)c2c1CCCCC2=O	44.1%	90.4%	42.1%	70.7%	30%	53.5%	64.4%	64.7%
O=C1c2cc3c(cc2-c2c1c1ccc(F)cc1c(=O)n2CCCNCCO)OCO3	-17.7% (active)	-20% (active)	-71.5% (active)	-41.5% (active)	-65.5% (active)	-43.1% (active)	-65.7% (active)	-29.9% (active)
COc1ccc(/C=C/C(=O)c2ccc(O)c(CN3CCN(c4cc5c(cc4F)c(=O)c(C(=O)O)cn5C4CC4)CC3)c2)cc1	37.6%	17.7%	28.3%	17.5%	8.68% (active)	9.41% (active)	43.5%	24.8%
C#CCOc1ccc2ncnc(N3CCN(C(=O)CCl)CC3)c2c1	-48.7% [8.25 µM] (active)	56.8% [8.25 µM]	86.6% [8.25 µM]	47.1% [8.25 µM]	65.1% [8.25 µM]	27.7% [8.25 µM]	112% [8.25 µM]	108% [8.25 µM]
COc1ccc(-c2nc(SCC(=O)Nc3ccc(C(=O)/C=C/c4ccc(Cl)cc4)cc3)[nH]c(=O)c2C#N)cc1	61.8%	84%	41.9%	102%	41%	2.43% (active)	–	102%
COc1cc2nc(N3CCCC3)nc(NCCc3ccccc3)c2cc1OC	80.8%	82.6%	91.5%	0.907% (active)	35.4%	2.87% (active)	70.6%	96.3%

SMILES	growth (T-47D breast)	growth (BT-549 breast)	growth (MDA-MB-435 melanoma)	growth (SW-620 colon)	growth (MCF7 breast)	growth (HCT-116 colon)	growth (HCC-2998 colon)	growth (KM12 colon)
Cn1c(=O)[nH]c(=O)c2nc(CCC(=O)NCCC(=O)O)c(=O)[nH]c21	98.8%	105%	101%	101%	103%	109%	98.3%	102%
O=C1C=C(OCC=C(Cl)Cl)C(=O)c2ccccc21	38.9%	78.6%	-55.7% (active)	78.3%	26.6%	21.8%	112%	91%
O=C1C=CC(=O)N1c1ccc2c(c1)Cc1cc(F)ccc1-2	103%	105%	102%	98.1%	90.2%	94.3%	93.3%	102%
COc1cc(/C=C/c2cc(O)c3cc(C(C)=O)c(=O)oc3c2)cc2c1O[C@]1(C)CC[C@@H](O)C(C)(C)[C@H]1C2	60%	35%	21.2%	28.4%	5.64% (active)	44.2%	67%	57.6%
COc1ccc(S(=O)(=O)N2CCCCCC2)cc1NC(=O)c1[nH]c(C)c2c1CCCCC2=O	9.29% (active)	42.2%	25.6%	60.8%	17.9%	23.8%	20.2%	32.8%
CCOC(=O)c1sc2nc(-c3cccc(O)c3)nc(N3CCOCC3)c2c1C	5.33% (active)	52.8%	63.5%	73.2%	55.5%	68.1%	78.2%	63.3%
C#CC(F)(F)[C@]1(O)CC[C@H]2[C@@H]3CCC4=CC(=O)CCC4=C3[C@@H](c3ccc(C4CC4)cc3)C[C@@]21C	17.5%	73.1%	85.1%	18.5%	36.9%	75.8%	92%	6.36% (active)
CCOc1cc2ncc(C#N)c(Nc3ccc(F)c(Cl)c3)c2cc1NC(=O)CC1CCSS1 (stereo not given)	-48.4% (active)	-25.3% (active)	-92.1% (active)	-49% (active)	-34.7% (active)	-61.7% (active)	-74% (active)	-77.6% (active)
COc1cc(C(=O)/C=C/c2cccnc2Nc2ccc(Cl)cc2)cc(OC)c1OC	-67.3% (active)	-19.1% (active)	-58% (active)	-71.5% (active)	-54.4% (active)	-55.7% (active)	-84.3% (active)	-86.8% (active)
COC(=O)c1ccc(Cn2cnc3c(N)ncnc32)cc1	106%	119%	123%	109%	98.3%	104%	105%	117%
NC(=NCCCOc1ccc(Cl)cc1)Nc1ccc(Cl)cc1	8.01% (active)	59.6%	11.1%	33.5%	10.1%	7.02% (active)	–	41.3%
COc1cccc(-c2nn(C(C)(C)C)cc2-c2ccnc(NCCCNS(=O)(=O)c3ccc(C)cc3)c2)c1	98.1%	101%	104%	103%	102%	96.7%	113%	101%
Cc1cc2c3ccccc3ccc2[n+]2ccccc12	4.64% (active)	-2.46% (active)	76.5%	33%	27.2%	43.5%	47%	25.9%
CSc1nc(Nc2cccc(NC(=O)/C(C#N)=C/c3c(Cl)cccc3Cl)c2)c(C#N)c(-c2cccc([N+](=O)[O-])c2)n1	37.6%	71.6%	43.2%	38.1%	11.3%	35.6%	60.8%	78.3%
CC/C=C\C/C=C\C[C@H]1C/C=C2/C(=O)C=C[C@@H]2C/C=C\CCC(=O)O1	23.4%	-3.33% (active)	0.314% (active)	8.89% (active)	26.1%	-48.7% (active)	–	-27.8% (active)
